# Compounds with a hit are over-represented: about 7% of the library has one in this group of screens.
# GRIN3A LBD mod: NR3A (human) ligand-binding domain modulation. NR3A LBD differential scanning fluorimetry, Tm shift; 0% = protein alone, 100% = glycine-bound protein. Tm shift relative to glycine control, % at 25 µM. 340,000 tested, 2.5% active. AID 1259313;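 active = melting temperature shift of at least 10% of the positive control shift, at one fixed dose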
# KLK7 zymogen act: activators of human kallikrein-7 zymogen | P49862 | purified proKLK7, EDANS-DABCYL substrate fluorescence; 100% is mature enzyme control, 0% vehicle | activation, % at 7 µM | 370,000 tested, 0.9% active | AID 652039;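 active = activation above the mean of all tested compounds plus 3 SD, computed per campaign excluding outliers beyond control limits, cut at about 13% in these data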
# rCAG binder: molecules binding r(CAG) RNA repeats. 370,000 tested, 1.3% active. inhibition, % at 3 µM. r(CAG) RNA repeat, TO-PRO-1 dye displacement fluorescence;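 active = inhibition above the plate cutoff, the mean of all test compounds on that plate plus 3 SD, cut at about 35% in these data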;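 also: 0% = DMSO alone and 100% = 100 µM mitoxantrone as full dye displacement; higher means more dye released from RNA so lower well fluorescence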
# ADAM10 inh: inhibits human ADAM10; recombinant ADAM10, EDANS/DABCYL FRET peptide cleavage, 3 h; AID 720582; 370,000 tested, 0.62% active; O14672; inhibition, % at 7 µM;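 active = inhibition above a per-campaign cutoff equal to the mean of compounds falling between control-based bounds plus 3 SD, cut at about 20% in these data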;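 also: 0% = DMSO wells while the 100% control is not disclosed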
# ADAM17 inh: inhibits human ADAM17 | inhibition, % at 6.95 µM | recombinant ADAM17, EDANS/DABCYL FRET peptide cleavage | 370,000 tested, 0.83% active | AID 720648;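 active = inhibition above the mean of compounds lying between control limits plus 3 SD, set per campaign, cut at about 8.5% in these data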;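 also: 0% = DMSO-only wells as the low control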
# AHR act: human AHR activation | P35869 | AHR-responsive luciferase reporter cells, luminescence | activation, % at 5 µM | 320,000 tested, 2.5% active | AID 2796; in the data active = activation above about 47%;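 also: 0% = vehicle wells and 100% = reference agonist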
# Target sequence (P35869 whole entry, looked up): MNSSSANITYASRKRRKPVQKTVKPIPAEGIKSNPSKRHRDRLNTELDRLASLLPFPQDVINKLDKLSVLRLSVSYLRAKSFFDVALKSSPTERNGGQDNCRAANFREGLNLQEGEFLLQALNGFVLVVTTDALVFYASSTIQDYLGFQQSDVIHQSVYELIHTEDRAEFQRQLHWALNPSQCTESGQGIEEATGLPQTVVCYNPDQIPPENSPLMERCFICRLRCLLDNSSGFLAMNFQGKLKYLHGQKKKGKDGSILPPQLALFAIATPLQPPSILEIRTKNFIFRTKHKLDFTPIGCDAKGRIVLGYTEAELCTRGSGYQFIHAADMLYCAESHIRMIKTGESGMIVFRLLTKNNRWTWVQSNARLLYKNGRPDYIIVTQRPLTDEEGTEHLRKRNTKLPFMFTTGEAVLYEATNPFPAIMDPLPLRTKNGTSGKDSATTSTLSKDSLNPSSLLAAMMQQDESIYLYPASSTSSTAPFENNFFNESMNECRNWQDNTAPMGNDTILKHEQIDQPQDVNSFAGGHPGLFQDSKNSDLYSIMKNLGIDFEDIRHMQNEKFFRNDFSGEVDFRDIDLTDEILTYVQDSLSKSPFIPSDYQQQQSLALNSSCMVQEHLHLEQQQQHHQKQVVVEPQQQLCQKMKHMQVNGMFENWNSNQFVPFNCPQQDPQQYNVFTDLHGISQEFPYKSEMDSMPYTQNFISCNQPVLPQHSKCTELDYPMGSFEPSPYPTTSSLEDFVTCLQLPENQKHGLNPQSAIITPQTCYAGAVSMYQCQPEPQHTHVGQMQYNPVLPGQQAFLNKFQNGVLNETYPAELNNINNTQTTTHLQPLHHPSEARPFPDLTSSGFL
# Numbers without * were called inactive; i = inactive; . = no result given.
SMILES,GRIN3A LBD mod,KLK7 zymogen act,rCAG binder,ADAM10 inh,ADAM17 inh,AHR act
Clc1ccccc1-c1nnc2sc(-c3cccs3)nn12,-0.2,-0.5,5.7,-3.6,-4.0,70.8*
Clc1ccc(-c2cn3c(n2)-c2ccccc2C3)cc1Cl,29.6*,-0.3,9.5,-14.4,-1.1,61.7*
N#CC12CCCCC1CC1CCCCC1(C#N)N2Cc1ccccn1 (configuration not stated),10.2*,-0.5,-5.6,-12.8,-4.9,0.5
COc1cc(-n2c(C)nc3cc(C(=O)N4CCCCC4)ccc32)cc(OC)c1OC,.,0.1,0.3,-4.3,0.2,.
CCOc1ccccc1C(=O)NN1C(=O)C2CCCCC2C1=O (configuration not stated),22.5*,-0.4,-4.8,-11.2,-5.3,22.4
Nc1cc(Cl)nc(N/N=C/c2ccccc2[N+](=O)[O-])n1,2.0,-0.3,0.3,-5.4,-5.5,52.0*
O=C(Nc1ccc(F)c(Cl)c1)c1ccccc1,-11.9,0.2,0.0,3.8,1.4,55.6*
O=C(CSc1nc(-c2ccc(F)cc2)cs1)Nc1ccccn1,12.6*,0.2,-2.2,-2.5,1.8,-2.3
N/C(=N\OC(=O)c1cccc([N+](=O)[O-])c1)c1cccnc1,-4.3,0.3,0.9,1.3,6.8,114.3*
O=C(OCCNc1nc(-c2ccccc2)nc2ccccc12)c1cccnc1,-6.6,0.4,-0.1,3.7,0.6,47.9*
COc1cc(C(=O)Oc2ccccc2/C=N/NC(=O)c2ccc(Cl)cc2Cl)cc(OC)c1OC,-1.4,-1.0,9.4,4.0,3.9,59.4*
CCOC(=O)c1sc(Nc2nc3cc4c(cc3s2)OCO4)cc1C,28.7*,-7.5,18.1,-157.7,-73.4,45.2
Clc1ccc(N2CCN(c3ccnc(Cl)n3)CC2)cc1,13.9*,0.6,-6.7,1.5,1.9,-7.4
O=C(COc1ccc2c(c1)OCO2)NCc1cccs1,-0.6,-0.2,4.0,-12.9,-6.1,48.5*
CCN(C1CCCCC1)S(=O)(=O)CCNC(=O)c1ccccc1,0.8,0.2,-9.1,-7.0,-2.0,2.2
O=C(Nc1ccccc1)c1ccccc1NC(=O)c1ccccc1[N+](=O)[O-],-3.7,0.8,0.6,-3.0,-2.1,5.6
COc1ccc(Cl)cc1N(C(C)=O)c1nc(C)cc(C)c1C#N,-0.5,-0.4,-4.6,-0.2,-1.4,54.2*
COc1ccccc1/C=C/C=N/NC(=O)c1cc(-c2ccco2)[nH]n1,8.0,-2.2,14.1,-29.9,-12.7,10.6
COc1cccc2sc(NN)nc12,-0.6,0.6,24.5,-23.6,-7.0,33.1
O=[N+]([O-])c1ccc(CN2[C@H](COCc3ccccc3)C=CS2(=O)=O)cc1,.,0.0,0.4,-11.4,-2.8,.
Cc1cccc(COc2ccc(/C=N/NC(=O)c3nnn(-c4nonc4N)c3COc3ccc(F)cc3)cc2)c1,25.2*,-0.1,2.2,-1.0,-4.3,2.9
S=c1[nH]nc(-c2ccc(Br)cc2)n1Cc1ccccc1,14.3*,0.0,11.8,4.1,0.6,7.2
COC(=O)c1cc(-c2c(C)oc3cc(OC(C)C)ccc3c2=O)c(C)o1,-1.2,0.2,-7.3,1.3,0.7,3.2
COc1cc2c(cc1OC)CN(C(=O)c1ccc(S(=O)(=O)N3CCCC3)cc1)CC2,-2.1,0.1,-4.8,-2.8,-2.2,-1.5
O=C(NC1CCCC1)[C@@H]1CCCN1C(=O)[C@@H](NC(=O)N1CCOCC1)C1CCCCC1,.,0.1,-0.7,-15.1,-4.9,.
SMILES,GRIN3A LBD mod,KLK7 zymogen act,rCAG binder,ADAM10 inh,ADAM17 inh,AHR act
Cc1cccc(-c2cccc3c4c([nH]c23)[C@@H]2C[C@H](N(C)C(=O)c3ccccc3F)[C@H]([C@H](C)O)CN2CC4)c1,.,-0.1,13.0,-30.3,-8.8,.
COc1ccc2oc(=O)c(C(=O)NCC3CCCO3)cc2c1 (configuration not stated),2.2,-10.3,-2.4,i,-266.9,-2.0
O=C(O)COc1cccc(/C=C2/SC(=S)N(Cc3ccccc3)C2=O)c1,1.4,0.0,51.5*,0.4,7.8,-0.4
COc1ccc(/C=N\Nc2ncc(F)c(N3CCOCC3)n2)cc1OC,1.5,-0.1,-3.5,-8.3,-6.0,59.2*
O=C(CCCCC(=O)NN=Cc1ccccc1O)NN=Cc1ccccc1O,35.4*,-43.7,2.9,-83.7,-20.2,.
Brc1ccc2nc(-c3c[nH]c4ccccc34)cn2c1,6.0,-1.5,7.2,-45.4,-17.4,44.6
O=C(CSc1nc(=O)[nH]c2c1CCCC2)Nc1cc(C(F)(F)F)cc(C(F)(F)F)c1,10.3*,-0.1,1.1,-4.0,0.4,0.1
O=C(C1CCCN(Cc2cccs2)C1)N1CCCCCC1 (configuration not stated),10.8*,-0.3,-6.7,-4.6,-5.6,3.1
Brc1ccc(-c2cn3nc4c(nc3n2)CCCC4)cc1,0.0,-2.3,-7.4,-119.2,-37.1,-6.9
Cc1cc2c(c(=O)o1)[C@@]1(C(=O)N(C)c3c(Br)cccc31)C1=C(CCCC1=O)O2,.,-0.1,0.8,-3.4,-0.3,.
Cc1ccc(NC(=O)c2cc(-c3cc(C)c(C)cc3O)n[nH]2)cc1C,32.6*,-0.1,3.4,1.0,-6.2,-2.7
COC(=O)c1cc2c(c3c4cc(OC)ccc4n(C(=O)c4ccccc4)c13)C(=O)N(Cc1ccco1)C2,.,0.0,31.7,-4.5,-2.5,.
CC(C)c1[nH]nc2c1C(c1cccc(C(F)(F)F)c1)NC2=O (configuration not stated),.,-0.6,-0.2,-8.4,-4.2,.
O=C(Nc1cccc(Cl)c1N1CCOCC1)c1cc([N+](=O)[O-])ccc1N1CCOCC1,-2.5,0.1,-0.2,5.9,-1.6,-2.1
CC(C)c1nnc(NC(=O)c2sc3ccccc3c2Cl)s1,-6.4,0.2,6.6,-4.5,1.3,70.8*
Cc1ccccc1S(=O)(=O)NC(=O)C1(C)CCN1C(=O)COc1ccc(Cl)cc1 (configuration not stated),.,0.8,6.2,0.1,-2.4,.
O=C(N/N=C/c1ccc2cccc(OCc3ccccc3)c2n1)c1ccc(Br)cc1,-0.9,-19.4,9.8,-227.3,-58.4,68.6*
COc1ccc(CCN2C(=O)NC(NS(=O)(=O)c3ccccc3)(C(F)(F)F)C2=O)cc1OC (configuration not stated),-1.0,0.1,5.2,-0.9,-2.5,-2.7
O=C(CN1C(=O)C2(OCCCO2)c2ccccc21)NCc1ccccc1Cl,.,0.0,-0.6,-10.4,-4.0,.
Fc1ccc(-n2c(-c3ccco3)nc3nc4ccccc4nc32)cc1,-1.2,-10.4,19.0,i,i,1.8
COc1ccc(NC(=O)c2cc(S(=O)(=O)N3CCCCC3)c[nH]2)cc1Cl,24.8*,2.2,1.7,-30.8,-10.1,17.7
CCCC[C@@H]1C(=O)N2N=C(c3ccccc3)c3ccccc3[C@H]2N2N=C(c3ccccc3)c3ccccc3[C@@H]12,.,-2.0,9.0,-8.7,-1.5,.
Nc1n[nH]c(N)c1N=Nc1ccccc1F,32.3*,0.2,1.8,1.5,0.9,1.9
CC(=O)N[C@@H](Cc1c[nH]c2ccccc12)C(=O)OCC(=O)Nc1ccc2c(c1)OCO2,12.3*,0.3,2.9,-3.8,-2.7,.

# Source: PubChem (several laboratories)
